# Test results reported in ChEMBL document CHEMBL2218924, “A broad activity screen in support of a chemogenomic map for kinase signalling research and drug discovery” (Biochem J, 2013).
# Assays:
# [1] = target: T1, Serine/threonine-protein kinase Nek3 (Homo sapiens) (UniProt P51956); conditions: at 1 µM
# T1 sequence (whole entry): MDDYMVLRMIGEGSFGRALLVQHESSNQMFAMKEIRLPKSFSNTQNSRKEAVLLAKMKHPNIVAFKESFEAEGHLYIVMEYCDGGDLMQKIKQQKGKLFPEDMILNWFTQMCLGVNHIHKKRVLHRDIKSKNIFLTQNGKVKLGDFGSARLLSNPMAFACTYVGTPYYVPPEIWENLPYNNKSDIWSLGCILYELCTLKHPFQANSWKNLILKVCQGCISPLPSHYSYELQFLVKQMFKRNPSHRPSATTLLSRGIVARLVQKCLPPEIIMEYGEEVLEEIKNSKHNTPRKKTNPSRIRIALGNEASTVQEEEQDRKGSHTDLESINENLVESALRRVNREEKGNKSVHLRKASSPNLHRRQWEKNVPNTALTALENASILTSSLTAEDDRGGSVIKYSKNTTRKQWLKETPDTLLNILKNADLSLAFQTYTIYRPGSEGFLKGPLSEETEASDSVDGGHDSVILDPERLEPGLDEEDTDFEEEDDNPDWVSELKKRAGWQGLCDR
# [2] = target: T1, Serine/threonine-protein kinase Nek3 (Homo sapiens); conditions: at 10 µM
# [3] = target: Serine/threonine-protein kinase tousled-like 2 (Homo sapiens) (UniProt Q86UE8); conditions: at 1 µM
# Sequence of Serine/threonine-protein kinase tousled-like 2 (Homo sapiens) (Q86UE8 whole entry, looked up): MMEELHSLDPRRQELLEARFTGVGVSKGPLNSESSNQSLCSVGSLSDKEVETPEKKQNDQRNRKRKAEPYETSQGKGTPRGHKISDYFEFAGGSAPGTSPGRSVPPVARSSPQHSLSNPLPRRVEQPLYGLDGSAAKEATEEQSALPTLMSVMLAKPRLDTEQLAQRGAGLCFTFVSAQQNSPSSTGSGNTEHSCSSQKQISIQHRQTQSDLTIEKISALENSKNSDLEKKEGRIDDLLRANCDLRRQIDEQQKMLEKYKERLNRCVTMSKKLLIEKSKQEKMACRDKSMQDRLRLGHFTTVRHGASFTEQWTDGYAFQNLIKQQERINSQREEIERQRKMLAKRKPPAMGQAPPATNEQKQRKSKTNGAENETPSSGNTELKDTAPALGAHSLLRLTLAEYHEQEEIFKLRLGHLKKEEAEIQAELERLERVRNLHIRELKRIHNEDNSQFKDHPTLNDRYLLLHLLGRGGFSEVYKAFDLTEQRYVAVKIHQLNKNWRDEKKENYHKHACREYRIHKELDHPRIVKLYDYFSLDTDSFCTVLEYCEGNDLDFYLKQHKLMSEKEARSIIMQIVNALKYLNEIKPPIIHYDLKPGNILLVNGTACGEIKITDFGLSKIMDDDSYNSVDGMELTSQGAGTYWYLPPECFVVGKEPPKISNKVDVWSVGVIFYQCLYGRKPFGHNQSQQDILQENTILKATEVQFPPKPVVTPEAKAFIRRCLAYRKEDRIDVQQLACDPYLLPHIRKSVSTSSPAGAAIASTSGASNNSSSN
# [4] = target: Serine/threonine-protein kinase tousled-like 2 (Homo sapiens) (UniProt Q86UE8); conditions: at 10 µM
# [5] = target: T2, Testis-specific serine/threonine-protein kinase 2 (Homo sapiens) (UniProt Q96PF2); conditions: at 1 µM
# T2 sequence (whole entry): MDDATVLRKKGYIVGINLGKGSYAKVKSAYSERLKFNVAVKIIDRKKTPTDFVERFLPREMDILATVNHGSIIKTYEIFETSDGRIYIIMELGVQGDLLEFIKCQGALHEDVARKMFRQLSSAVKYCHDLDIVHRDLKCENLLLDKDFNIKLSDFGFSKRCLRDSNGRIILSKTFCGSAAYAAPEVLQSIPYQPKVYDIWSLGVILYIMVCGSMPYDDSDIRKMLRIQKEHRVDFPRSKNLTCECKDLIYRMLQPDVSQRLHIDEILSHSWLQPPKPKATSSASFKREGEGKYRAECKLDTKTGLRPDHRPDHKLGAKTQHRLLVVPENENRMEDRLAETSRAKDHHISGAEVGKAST
# [6] = target: T3, Serine/threonine-protein kinase Nek2 (Homo sapiens) (UniProt P51955); conditions: at 1 µM
# T3 sequence (whole entry): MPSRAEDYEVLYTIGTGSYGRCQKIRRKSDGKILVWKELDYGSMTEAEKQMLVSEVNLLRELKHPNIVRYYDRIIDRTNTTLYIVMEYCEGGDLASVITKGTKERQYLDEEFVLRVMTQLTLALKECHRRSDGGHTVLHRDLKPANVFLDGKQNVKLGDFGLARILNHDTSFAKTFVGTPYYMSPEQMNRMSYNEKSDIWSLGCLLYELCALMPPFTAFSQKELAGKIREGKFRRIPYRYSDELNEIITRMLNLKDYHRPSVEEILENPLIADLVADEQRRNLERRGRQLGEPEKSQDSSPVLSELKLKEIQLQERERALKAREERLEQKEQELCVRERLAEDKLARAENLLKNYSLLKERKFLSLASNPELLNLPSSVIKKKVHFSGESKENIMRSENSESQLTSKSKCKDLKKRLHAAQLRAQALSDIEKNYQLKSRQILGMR
# [7] = target: T3, Serine/threonine-protein kinase Nek2 (Homo sapiens); conditions: at 10 µM
# [8] = target: T4, Testis-specific serine/threonine-protein kinase 1 (Homo sapiens) (UniProt Q9BXA7); conditions: at 1 µM
# T4 sequence (whole entry): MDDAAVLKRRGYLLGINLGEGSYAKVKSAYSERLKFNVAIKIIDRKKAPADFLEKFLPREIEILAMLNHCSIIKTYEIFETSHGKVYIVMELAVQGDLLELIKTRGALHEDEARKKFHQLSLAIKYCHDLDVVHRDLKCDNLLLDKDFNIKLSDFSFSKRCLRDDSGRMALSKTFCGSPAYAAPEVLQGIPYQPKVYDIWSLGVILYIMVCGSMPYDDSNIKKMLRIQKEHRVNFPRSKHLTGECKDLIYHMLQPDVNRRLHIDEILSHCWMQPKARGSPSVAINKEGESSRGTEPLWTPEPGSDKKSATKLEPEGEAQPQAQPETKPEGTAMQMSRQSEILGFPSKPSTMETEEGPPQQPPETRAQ
# [9] = target: T4, Testis-specific serine/threonine-protein kinase 1 (Homo sapiens); conditions: at 10 µM
# [10] = target: T2, Testis-specific serine/threonine-protein kinase 2 (Homo sapiens); conditions: at 10 µM
smiles,measurement,setting,value
CN[C@@H]1C[C@H]2O[C@@](C)([C@@H]1OC)n1c3ccccc3c3c4c(c5c6ccccc6n2c5c31)C(=O)NC4,residual activity,[1],105%
same,residual activity,[2],67%
same,residual activity,[3],1%
same,residual activity,[4],1%
CC[n+]1c(/C=C/N(C)c2ccccc2)n(-c2ccccc2)c2ccc(-c3nc4ccccc4s3)cc21,residual activity,[5],104%
O=C1Nc2cc(Br)ccc2/C1=C1/Nc2ccccc2/C1=N\O,residual activity,[5],73%
COc1cc2ncnc(Nc3ccc(O)c(Br)c3)c2cc1OC,residual activity,[5],93%
CO[C@H]1C[C@@H]2CC[C@@H](C)[C@@](O)(O2)C(=O)C(=O)N2CCCC[C@H]2C(=O)O[C@H]([C@H](C)C[C@@H]2CC[C@@H](O)[C@H](OC)C2)CC(=O)[C@H](C)/C=C(\C)[C@@H](O)[C@@H](OC)C(=O)[C@H](C)C[C@H](C)/C=C/C=C/C=C/1C,residual activity,[5],90%
CCn1cnc2c(Nc3cccc(Cl)c3)nc(N[C@@H]3CCCC[C@@H]3N)nc21,residual activity,[6],98%
same,residual activity,[7],55%
same,residual activity,[1],75%
same,residual activity,[2],81%
same,residual activity,[3],31%
same,residual activity,[4],4%
same,residual activity,[8],79%
same,residual activity,[9],40%
same,residual activity,[5],90%
same,residual activity,[10],58%
COc1ccc(S(=O)(=O)N(CCO)c2ccccc2CN(C)C/C=C/c2ccc(Cl)cc2)cc1,residual activity,[5],101%
COc1cc2ncnc(Nc3ccc(OCc4ccccc4)cc3)c2cc1OC,residual activity,[6],101%
same,residual activity,[7],113%
same,residual activity,[1],90%
same,residual activity,[2],80%
same,residual activity,[3],115%
same,residual activity,[4],96%
same,residual activity,[8],104%
same,residual activity,[9],90%
same,residual activity,[5],107%
same,residual activity,[10],102%
CCOc1cc2ncnc(Nc3cccc(Br)c3)c2cc1OCC,residual activity,[5],82%
CC(C)(C)c1cc(C=C(C#N)C#N)cc(Br)c1O,residual activity,[7],101%
same,residual activity,[1],115%
same,residual activity,[2],109%
same,residual activity,[3],112%
same,residual activity,[4],98%
same,residual activity,[8],105%
same,residual activity,[9],101%
same,residual activity,[5],113%
O=[N+]([O-])/C=C/c1ccc2c(c1)OCO2,residual activity,[6],87%
same,residual activity,[7],98%
same,residual activity,[2],107%
same,residual activity,[3],99%
same,residual activity,[4],97%
same,residual activity,[8],96%
same,residual activity,[9],94%
same,residual activity,[5],87%
same,residual activity,[10],74%
O=C(NC(NC(=S)Nc1ccc(F)c([N+](=O)[O-])c1)C(Cl)(Cl)Cl)C(c1ccccc1)c1ccccc1 (configuration not stated),residual activity,[5],102%
CCc1nc(-c2ccc(OC)cc2)[nH]c1-c1ccncc1,residual activity,[6],112%
same,residual activity,[7],105%
same,residual activity,[2],106%
same,residual activity,[3],107%
same,residual activity,[4],100%
same,residual activity,[8],113%
CC(C)[C@H](CO)Nc1nc(Nc2cccc(Cl)c2)c2ncn(C(C)C)c2n1,residual activity,[6],90%
same,residual activity,[7],53%
same,residual activity,[1],84%
same,residual activity,[2],89%
same,residual activity,[3],100%
same,residual activity,[4],81%
same,residual activity,[8],97%
same,residual activity,[9],72%
same,residual activity,[5],94%
same,residual activity,[10],79%
CO[C@H]1[C@@H](OC)C[C@H](C)[C@@H](OC)C2=CC(=O)C=C(NC(=O)/C(C)=C/C=C/[C@H](OC)[C@@H](OC(N)=O)/C(C)=C/[C@@H]1C)C2=O,residual activity,[5],97%
O=C1NC(=O)c2c1c1c3ccccc3[nH]c1c1[nH]c3cc(Br)ccc3c21,residual activity,[5],102%
COc1cc2ncnc(N3CCN(C(=O)Nc4ccc(Oc5ccccc5)cc4)CC3)c2cc1OC,residual activity,[5],96%
O=C1C(Cl)=C(N2C(=O)CCC2=O)C(=O)c2ccccc21,residual activity,[5],84%
O=C1c2ccccc2-c2nc3nnnn3nc21,residual activity,[1],116%
same,residual activity,[2],102%
COc1ccc2c(c[n+](C)c3c4cc5c(cc4ccc23)OCO5)c1OC,residual activity,[6],76%
same,residual activity,[7],68%
same,residual activity,[1],110%
same,residual activity,[2],60%
same,residual activity,[3],95%
same,residual activity,[4],92%
NC(=O)Nc1sc(-c2ccc(F)cc2)cc1C(N)=O,residual activity,[5],88%
O=c1c2ccccc2[nH]c(=S)n1CCN1CCC(=C(c2ccc(F)cc2)c2ccc(F)cc2)CC1,residual activity,[5],96%
Fc1ccc(-c2nc3n(c2-c2ccncc2)CCS3)cc1,residual activity,[5],85%
O=c1[nH]c2ccccc2n1C1CCN(Cc2ccc(-c3nc4cc5[nH]cnc5cc4nc3-c3ccccc3)cc2)CC1,residual activity,[6],86%
same,residual activity,[7],84%
same,residual activity,[1],111%
same,residual activity,[3],104%
same,residual activity,[4],84%
same,residual activity,[8],97%
same,residual activity,[9],54%
same,residual activity,[5],106%
same,residual activity,[10],45%
CC(C)n1cnc2/c(=N/c3cccc(Cl)c3)nc(NCCO)[nH]c21,residual activity,[5],88%
CCN(CC)CCNC(=O)c1c(C)[nH]c(/C=C2\C(=O)Nc3ccc(Cl)cc32)c1C,residual activity,[5],62%
COc1cc(OC)c(/C=C2\C(=O)Nc3ccccc32)c(OC)c1,residual activity,[6],90%
same,residual activity,[7],91%
same,residual activity,[1],80%
same,residual activity,[2],96%
same,residual activity,[3],91%
same,residual activity,[4],85%
same,residual activity,[8],92%
same,residual activity,[9],91%
same,residual activity,[5],102%
same,residual activity,[10],99%
O=c1cc(-c2cccc3c2Sc2ccccc2S3)oc(N2CCOCC2)c1,residual activity,[5],112%
O=C1NC(=O)/C(=C/c2ccc3c(c2)OC(F)(F)O3)S1,residual activity,[5],93%
C[S+]([O-])c1ccc(-c2nc(-c3ccc(F)cc3)c(-c3ccncc3)[nH]2)cc1 (configuration not stated),residual activity,[6],114%
same,residual activity,[7],118%
same,residual activity,[1],104%
same,residual activity,[2],104%
same,residual activity,[3],113%
same,residual activity,[4],109%
same,residual activity,[8],106%
same,residual activity,[9],94%
same,residual activity,[5],94%
same,residual activity,[10],100%
